According to PubChem BioAssay (NCI):
Compounds without any hit were thinned out: in the full panel of roughly 83,000, 20% have a hit.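 Results are percent growth after 48 hours of single-concentration exposure. 100 means growth as in untreated cells, lower positive values show inhibition; negative values down to -100 show cell death.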 The source made the active and inactive calls. How the source made its calls: active means growth percent below 10; inactive means the rest.

Tested on: SR leukemia
Assay: NCI-60 one-dose screen, 48 h (100 = growth as untreated, 0 = no growth, -100 = all killed)
Conditions: 10 µM unless noted

Q: For `COc1ccc(C2CC(c3ccc4ccccc4c3)=NN2c2nc(O)c(C3=c4cc(Cl)ccc4=NC3=O)s2)cc1` (configuration not stated), which growth is on record?
A: -34.4% (active)

Q: For `NS(=O)(=O)c1cnccc1-n1ccc(=O)c(S(N)(=O)=O)c1`, which growth is on record?
A: 86.5% (inactive)

Q: With `O=C(/C=C/C12c3ccccc3C(c3ccccc31)C1C(=O)N(c3ccc(Cl)cc3)C(=O)C12)c1ccccn1` (configuration not stated) as the compound, how does the growth read?
A: 13.6% (inactive)

Q: For `O=C1CC(c2ccc3c(c2)OCO3)Nc2cc3c(cc21)OCO3` (configuration not stated), which growth is on record?
A: 7.67% (active)

Q: With `C=CCOc1cccc(/C=C2\SC(=Nc3ccc(O)cc3)NC2=O)c1` as the compound, how does the growth read?
A: 17.1% (inactive)

Q: With `Cc1cc(-c2ccc(N(C)C)cc2)c2sc(=O)[nH]c2n1` as the compound, how does the growth read?
A: 40.1% (inactive)

Q: With `O=C1NC(=S)S/C1=C\N1N=C(c2ccc(Cl)cc2)CC1c1ccc(F)cc1` (configuration not stated) as the compound, how does the growth read?
A: 46.9% (inactive)

Q: Which growth does the source give for `COc1ccccc1NC(=O)Nc1ccc(-c2nc3ccccc3o2)cc1` here?
A: 69% (inactive)

Q: Which growth does the source give for `O=C(c1ccccc1)c1ccc(N2C(=O)C3C4c5ccccc5C(/C=C/C(=O)c5ccccn5)(c5ccccc54)C3C2=O)cc1` (configuration not stated) here?
A: 13.7% (inactive)

Q: Which growth does the source give for `Cc1ccc2c(n1)C(=O)C(Oc1ccc(F)cc1)=CC2=O` here?
A: 64.6% (inactive)

Q: Which growth does the source give for `COc1cc2ccccc2cc1C(=O)NC(=S)Nc1ccc(-c2nc3ccccc3[nH]2)cc1` here?
A: 28.3% (inactive)

Q: `COc1cc2c(O)n(CCCn3ccnc3)c3c4cnc5cccc(c(=O)c3c2cc1OC)c54` was tested. Which growth did it give?
A: 25% (inactive)

Q: With `Cc1nn(-c2ccccc2)c2c1C(c1ccc([N+](=O)[O-])cc1)C(C#N)=C(N)O2` (configuration not stated) as the compound, how does the growth read?
A: 91.5% (inactive)

Q: With `Cc1ccc(S(=O)(=O)N(CC[C@@H]2C[C@H]2c2cc3ccccc3o2)C(=O)NC2CCCCC2)cc1` as the compound, how does the growth read?
A: 100% (inactive)

Q: For `N#Cc1c(NC(=O)c2ccc(Br)cc2)sc2c1CCCC2`, which growth is on record?
A: 50.2% (inactive)

Q: Which growth does the source give for `COc1cc(C(=O)Nc2cc(O)c(CC=C(C)C)c(O)c2)cc2c1O[C@]1(C)CC[C@@H](O)C(C)(C)[C@H]1C2` here?
A: 14.2% (inactive)

Q: `COc1cc(-c2cccc([N+](=O)[O-])c2)c(-c2nc(-c3ccccc3)c(-c3ccccc3)n2C2CC2)cc1OC` was tested. Which growth did it give?
A: 57.2% (inactive)

Q: How did the growth turn out when `O=c1[nH]c(NCc2nnnn2-c2ccc(Br)cc2)nc2sc3c(c12)CCCC3` was run?
A: 86.3% (inactive)

Q: With `CN(C)CCOC(=O)Nc1ccc(Cl)cc1` as the compound, how does the growth read?
A: 101% (inactive)

Q: `O=C(NC(=S)Nc1ccc(-c2nc3ccccc3[nH]2)cc1)c1ccc2ccccc2c1` was tested. Which growth did it give?
A: 5.49% (active)

Q: With `O=c1ccn(C2OC(F)(CO)C(O)C2F)c(=O)[nH]1` (configuration not stated) as the compound, how does the growth read?
A: 101% (inactive)

Q: With `Cc1ccc(NC(=O)C(Cl)Cl)cc1` as the compound, how does the growth read?
A: 97.2% (inactive)

Q: Which growth does the source give for `CCCCN1CCN(c2ccc3nc(-c4ccc5nc(-c6cc(OC)c(OC)c(OC)c6)[nH]c5c4)[nH]c3c2)CC1` here?
A: 10.7% (inactive)

Q: `CCCCCCCCn1cc(C2=C(c3coc4ccc(OC)cc34)C(=O)NC2=O)c2ccccc21` was tested. Which growth did it give?
A: 119% (inactive)

Q: `CCCCN1CCN(c2ccc3nc(-c4ccc5nc(-c6ccc(OCC)c(OCC)c6)[nH]c5c4)[nH]c3c2)CC1` was tested. Which growth did it give?
A: 14.3% (inactive)

Q: How did the growth turn out when `COc1ccc(C2CC(c3ccccc3)=NN2c2nc(C)c(C(C)=O)s2)cc1` (configuration not stated) was run?
A: 97.7% (inactive)

Q: For `O=C(/C=C/C12c3ccccc3C(c3ccccc31)C1C(=O)NC(=O)C12)c1ccccc1` (configuration not stated), which growth is on record?
A: 20.9% (inactive)

Tested on: RPMI-8226 leukemia
Assay: as above
Conditions: 10 µM unless noted

Q: With `COc1cc2c(c(OC)c1OC)C(=O)/C(=C/c1cc(C)c(O)c(C)c1)S2` as the compound, how does the growth read?
A: 21.8% (inactive)

Q: For `COc1cc(CNC(=O)/C=C/C=C/c2ccc3c(c2)OCO3)ccc1OCc1cn(-c2ccc(Cl)c(Cl)c2)nn1`, which growth is on record?
A: 20.9% (inactive)

Q: Which growth does the source give for `COc1ccccc1C(=O)NC(=S)Nc1ccc(-c2nc3ccccc3[nH]2)cc1` here?
A: 57.1% (inactive)

Q: How did the growth turn out when `O=C(/C=C/C12c3ccccc3C(c3ccccc31)C1C(=O)N(c3ccccc3)C(=O)C12)c1ccc(Cl)cc1` (configuration not stated) was run?
A: 4.68% (active)

Q: Which growth does the source give for `COc1cc(NC(=O)c2cccc(-c3cc(=O)c4c(O)c(OC)c(OC)cc4o3)c2)cc(OC)c1OC` here?
A: 27% (inactive)

Q: For `Nc1c(C(=O)c2ccc(Cl)s2)sc2nc3c(cc12)CCCC3`, which growth is on record?
A: 90.9% (inactive)

Q: With `N#Cc1c(-c2ccccc2)nc(SCC2CO2)nc1N1CCOCC1` (configuration not stated) as the compound, how does the growth read?
A: 47.9% (inactive)

Q: `CCCCN(CCCC)CCCn1c(=O)c2sc3ncccc3c2n2nnc(-c3ccccc3)c12` was tested. Which growth did it give?
A: 96.4% (inactive)

Q: With `CC1(C)CC(=O)c2c(ccc(C(=O)C[C@H](N)CO)c2N)O1` as the compound, how does the growth read?
A: 13% (inactive)

Q: For `COc1ccc(NC(=O)c2cccc(-c3cc(=O)c4c(O)c(OC)c(OC)cc4o3)c2)cc1`, which growth is on record?
A: 92.5% (inactive)

Q: `CCn1c(Sc2nnc(NC(C)=O)s2)nc2c1c(=O)n(C)c(=O)n2C` was tested. Which growth did it give?
A: 118% (inactive)

Q: How did the growth turn out when `COc1cc(NC(=O)c2cccc(-c3cc(=O)c4c(OC)c(OC)c(OC)cc4o3)c2)cc(OC)c1OC` was run?
A: 0.302% (active)

Q: With `CN(C)CN1CCN(c2ccc3nc(-c4ccc5nc(-c6ccc(C(F)(F)F)cc6)[nH]c5c4)[nH]c3c2)CC1` as the compound, how does the growth read?
A: 19.1% (inactive)

Q: With `COc1ccc(C2CC(c3ccc4ccccc4c3)=NN2c2nc(O)c(C3=c4cc(Cl)ccc4=NC3=O)s2)cc1` (configuration not stated) as the compound, how does the growth read?
A: -3.59% (active)

Q: `NS(=O)(=O)c1cnccc1-n1ccc(=O)c(S(N)(=O)=O)c1` was tested. Which growth did it give?
A: 60.4% (inactive)

Q: Which growth does the source give for `O=C(/C=C/C12c3ccccc3C(c3ccccc31)C1C(=O)N(c3ccc(Cl)cc3)C(=O)C12)c1ccccn1` (configuration not stated) here?
A: 3.98% (active)

Q: `O=C1CC(c2ccc3c(c2)OCO3)Nc2cc3c(cc21)OCO3` (configuration not stated) was tested. Which growth did it give?
A: 16.5% (inactive)

Q: For `C=CCOc1cccc(/C=C2\SC(=Nc3ccc(O)cc3)NC2=O)c1`, which growth is on record?
A: -14.4% (active)

Q: Which growth does the source give for `Cc1cc(-c2ccc(N(C)C)cc2)c2sc(=O)[nH]c2n1` here?
A: 70.6% (inactive)

Q: Which growth does the source give for `O=C1NC(=S)S/C1=C\N1N=C(c2ccc(Cl)cc2)CC1c1ccc(F)cc1` (configuration not stated) here?
A: 69.7% (inactive)

Q: With `COc1ccccc1NC(=O)Nc1ccc(-c2nc3ccccc3o2)cc1` as the compound, how does the growth read?
A: 96.7% (inactive)

Q: Which growth does the source give for `O=C(c1ccccc1)c1ccc(N2C(=O)C3C4c5ccccc5C(/C=C/C(=O)c5ccccn5)(c5ccccc54)C3C2=O)cc1` (configuration not stated) here?
A: 3.95% (active)

Q: With `Cc1ccc2c(n1)C(=O)C(Oc1ccc(F)cc1)=CC2=O` as the compound, how does the growth read?
A: 43.4% (inactive)

Q: Which growth does the source give for `COc1cc2ccccc2cc1C(=O)NC(=S)Nc1ccc(-c2nc3ccccc3[nH]2)cc1` here?
A: 71.5% (inactive)

Q: How did the growth turn out when `COc1cc2c(O)n(CCCn3ccnc3)c3c4cnc5cccc(c(=O)c3c2cc1OC)c54` was run?
A: 19.4% (inactive)

Q: For `Cc1nn(-c2ccccc2)c2c1C(c1ccc([N+](=O)[O-])cc1)C(C#N)=C(N)O2` (configuration not stated), which growth is on record?
A: 74.1% (inactive)

Q: With `Cc1ccc(S(=O)(=O)N(CC[C@@H]2C[C@H]2c2cc3ccccc3o2)C(=O)NC2CCCCC2)cc1` as the compound, how does the growth read?
A: 107% (inactive)

Q: For `N#Cc1c(NC(=O)c2ccc(Br)cc2)sc2c1CCCC2`, which growth is on record?
A: 33.3% (inactive)

Q: For `COc1cc(C(=O)Nc2cc(O)c(CC=C(C)C)c(O)c2)cc2c1O[C@]1(C)CC[C@@H](O)C(C)(C)[C@H]1C2`, which growth is on record?
A: -24.3% (active)

Q: `COc1cc(-c2cccc([N+](=O)[O-])c2)c(-c2nc(-c3ccccc3)c(-c3ccccc3)n2C2CC2)cc1OC` was tested. Which growth did it give?
A: 10.8% (inactive)

Q: How did the growth turn out when `O=c1[nH]c(NCc2nnnn2-c2ccc(Br)cc2)nc2sc3c(c12)CCCC3` was run?
A: 87.3% (inactive)

Q: For `CN(C)CCOC(=O)Nc1ccc(Cl)cc1`, which growth is on record?
A: 94.3% (inactive)

Q: How did the growth turn out when `O=C(NC(=S)Nc1ccc(-c2nc3ccccc3[nH]2)cc1)c1ccc2ccccc2c1` was run?
A: -6.21% (active)

Q: How did the growth turn out when `O=c1ccn(C2OC(F)(CO)C(O)C2F)c(=O)[nH]1` (configuration not stated) was run?
A: 106% (inactive)

Q: Which growth does the source give for `Cc1ccc(NC(=O)C(Cl)Cl)cc1` here?
A: 97% (inactive)

Q: `CCCCN1CCN(c2ccc3nc(-c4ccc5nc(-c6cc(OC)c(OC)c(OC)c6)[nH]c5c4)[nH]c3c2)CC1` was tested. Which growth did it give?
A: 55.9% (inactive)

Q: For `CCCCCCCCn1cc(C2=C(c3coc4ccc(OC)cc34)C(=O)NC2=O)c2ccccc21`, which growth is on record?
A: 119% (inactive)

Q: With `CCCCN1CCN(c2ccc3nc(-c4ccc5nc(-c6ccc(OCC)c(OCC)c6)[nH]c5c4)[nH]c3c2)CC1` as the compound, how does the growth read?
A: -25.4% (active)

Q: For `COc1ccc(C2CC(c3ccccc3)=NN2c2nc(C)c(C(C)=O)s2)cc1` (configuration not stated), which growth is on record?
A: 99% (inactive)

Q: How did the growth turn out when `O=C(/C=C/C12c3ccccc3C(c3ccccc31)C1C(=O)NC(=O)C12)c1ccccc1` (configuration not stated) was run?
A: 5.51% (active)
